The record followed here is PubChem BioAssay (NCATS).

In assay [1] the target is Ferritin light chain (Equus caballus) (UniProt P02791). The assay is described as follows: qHTS Validation Assay for Identification of Novel General Anesthetics (AID 2323). Further: series mostly up to about 77 µM. In outline:
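10 uM horse-spleen apoferritin + 1-AMA (50% saturated, PBS); cpd pin-transferred, 10 min RT. Ex 380/Em 535 nm endpoint. Activity normalized between free 1-AMA and 1-AMA/apoferritin; 4-parameter Hill fit of concentration-response.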

Assay [2] is described as follows: Cytometric Cell-Based qHTS for Inhibitors of the mTORC1 Signaling Pathway in MEF (Tsc2-/-, p53-/-) Cells (AID 2660).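 Further: Tsc2 and p53 null MEFs carrying empty vector with compound for 24 h; percent of cells above a phospho-rpS6 to PI ratio cutoff in each well; series mostly up to about 38 µM.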 In outline:
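Immunofluorescence qHTS of rpS6 Ser235/236 phosphorylation: MEFs (Tsc2-/-, p53-/-) treated 24 h, 37 C, in DMEM + 10% FBS. Alexa-488 signal normalized to PI count, referenced to rapamycin (7.5 nM) and DMSO; PI cell number recorded for viability.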

Assay [3] can be described thus: High Content Imaging Cell-Based qHTS for Inhibitors of the mTORC1 Signaling Pathway in MEF (Tsc2-/-, p53-/-) Cells (AID 2666).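 Further: percent of cells scored positive for phospho-rpS6 Ser235/236 immunostaining by imaging.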 In outline: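 MEF Tsc2-/- p53-/- (empty vector), DMEM/10% FBS; cpd 24 h 37 °C; PFA fix, Alexa-488 p-rpS6 S235/236 Ab, Hoechst; imaged; rapamycin-defined inhibition; % positive cells/well.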
A short description of assay [4]: High Content Imaging Cell-Based qHTS for Inhibitors of the mTORC1 Signaling Pathway in MEF Cells (AID 2667).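 Further: Tsc2-/- p53-/- MEFs stably re-expressing wild-type Tsc2 exposed 24 h; series mostly up to about 38 µM.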 In outline:
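Read-out is the share of phospho-rpS6-positive cells per well, from Hoechst-normalized Alexa-488 Ser235/236 staining imaged on IN Cell. Cells: WT Tsc2-expressing Tsc2-/-, p53-/- MEFs exposed to compound for 24 hrs.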

A short description of assay [5]: Validation screen for small molecules that induce DNA re-replication in MCF 10A normal breast cells (AID 463097). Further: nearly all actives have a fitted effect of over 60% in size. Further: potency means the concentration at half of the fitted maximal effect. In outline:
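250 MCF 10A cells/well; compound pin-transferred; 48 hr, 37 C, 5% CO2; Hoechst 40 min; imaged 405/500-530 nm. Hits = more high-intensity nuclei.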

For assay [6], the target named is Ubiquitin carboxyl-terminal hydrolase 2 (Homo sapiens) (UniProt O75604). The assay is described as follows: qHTS Validation Assay for Inhibitors of Ubiquitin-specific Protease USP2a Using CHOP2 as the Reporter (AID 463106). In outline:
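Fluorescence read-out at Ex 485nm/Em 531nm after 60min RT, following addition of 25nM Ub-CHOP2 plus 25nM reporter substrate to USP2 core (10nM) pretreated 30min with compound. Data normalized to NEM full inhibition; concentration-response curves fitted.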

Assay [7] deals with DNA polymerase III PolC-type (Bacillus subtilis (strain 168)) (UniProt P13267). The assay is described as follows: qHTS Validation Assay for the Inhibitors of DNA Replication in Gram-Positive Bacteria (AID 485295).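 Further: reconstituted holoenzyme with PolC plus beta clamp SSB and primase; PicoGreen fluorescence of double-stranded DNA made on primed circular M13 template; series mostly up to about 57 µM.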 In outline:
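PicoGreen fluorescence (ex 480–485/em 535–540 nm) reports dsDNA synthesized on ssM13Gori template with dNTPs/NTPs. Enzyme: holoenzyme rebuilt from purified PolC, beta subunit, SSB and primase. Compound preincubated before substrate addition; RT throughout.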

The target of assay [8] is Tumor susceptibility gene 101 protein (Homo sapiens) (UniProt Q99816). The assay is described as follows: qHTS Validation Assay for Iinhibitors of HIV-1 Budding by Blocking the Interaction of PTAP/TSG101 (AID 485342; calls by dose curve). In outline: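 FP read-out: FITC-PTAP peptide, 50 nM final, binding Tsg101 binding domain, 10 uM final; 20 min r.t.; 10 mM HEPES pH 7.5, 0.15 M NaCl, 0.01% Tween 20, 3 mM EDTA, 0.1 mM TCEP.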

Assay [9] is described as follows: qHTS Validation Assay to Find Inhibitors of Chronic Active B-Cell Receptor Signaling (AID 485345; active means well fitted curve in the direction sought with a large enough effect in the main read-out, with a control signal flat, not every such curve was filed as active). In outline:
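TMD8 ABC-DLBCL cells stably carrying doxycycline-inducible IkappaBalpha–green luciferase fusion plus unfused red luciferase; compounds 46 uM to 3 nM, 4 h at 37C with doxycycline. Corrected green/red luminescence ratio normalized to 10 uM MG-132 and basal cell wells; curves fitted.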

Assay [10] deals with Beta-2 adrenergic receptor (Homo sapiens) (UniProt P07550). The assay is described as follows: qHTS validation assay of beta-arrestin-biased ligands of beta2-adrenergic receptor (AID 485366). In outline:
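Agonism was measured as beta-arrestin recruitment to recombinant beta2-AR, releasing tTA to drive luciferase. Cells were exposed for 18 hr at 37 degrees C to a series up to 46 microM. %Activity from corrected luminescence gave concentration-response curves.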

Assay [11] is described as follows: Quantitative high throughput screen for delayed death inhibitors of the malarial parasite plastid, 96 hour incubation (AID 488745). Further: nearly all actives have a fitted effect of over 70% in size. Further: potency means the concentration at half of the fitted maximal effect. In outline: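 Decreased firefly luciferase luminescence indicates inhibited growth of reporter-integrated P. falciparum after two generations (96 h, 37 C, 5% CO2). Infected erythrocytes at 0.1% parasitemia, 2% hematocrit, in Albumax-supplemented RPMI 1640.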

Assay [12] can be described thus: Quantitative high throughput screen for delayed death inhibitors of the malarial parasite plastid, 48 hour incubation (AID 488752). Further: nearly all actives have a fitted effect of over 65% in size. Further: potency means the concentration at half of the fitted maximal effect. In outline: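 One-generation (48 h) growth assay: a decrease in luciferase signal from an integrated reporter in P. falciparum-infected red cells (0.1% parasitemia, 2% hematocrit) after compound exposure at 37 C indicates parasite inhibition.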

In assay [13] the target is Thioredoxin reductase 1, cytoplasmic (Rattus norvegicus) (UniProt O89049). The assay is described as follows: qHTS Assay for Inhibitors of Mammalian Selenoprotein Thioredoxin Reductase 1 (TrxR1) (AID 488773).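 Further: drop in NADPH fluorescence over an 8 min run after selenite addition; series mostly up to about 57 µM; nearly all actives have a fitted effect of over 40% in size.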 The following applies: Potency: inhibition. In outline:
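Inhibition is scored from the loss of NADPH fluorescence between first and last reads of an 8-min kinetic run. Selenite (400 uM) was the substrate, added after 15 min compound preincubation at room temperature.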

Assay [14] addresses M-phase phosphoprotein 8 (Homo sapiens) (UniProt Q99549). The assay is described as follows: qHTS Validation Assay for Inhibitors for MPP8 Chromodomain Interactions with Methylated Histone Tails (AID 488949). Further: nearly all actives have a fitted effect of over 55% in size. Further: potency means the concentration at half of the fitted maximal effect. In outline: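 AlphaScreen read-out: streptavidin donor and nickel chelate acceptor beads (final 10 ug/mL), 30 min in the dark at RT. Complex of 50 nM MPP8 and 50 nM b-H3(1-18)K9me3 peptide had been exposed to compounds for 30 min beforehand.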

Assay [15] has as its target RecQ-like DNA helicase BLM (Homo sapiens) (UniProt P54132). The assay is described as follows: qHTS Validation Assay for Inhibitors of Bloom's syndrome helicase (BLM) (AID 2364). In outline:
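50 nM BLM preincubated 15 min at room temperature with compound in pH 8.0 Tris buffer containing 2.5 ug/ml poly(dI-dC); started with 200 nM TAMRA/BHQ-2 forked duplex and 2 mM ATP (final). Unwinding read as TAMRA fluorescence increase, two reads 2 h apart.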

The nature of assay [16]: Cytometry Cell-Based qHTS for Inhibitors of the mTORC1 Signaling Pathway in MEF cells (AID 2668).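 Further: Tsc2-/- p53-/- mouse embryonic fibroblasts stably re-expressing wild-type Tsc2; percent cells positive for phospho-rpS6 Ser235/236 relative to propidium iodide stain; series mostly up to about 38 µM.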 In outline: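 Read-out: phospho-rpS6 Ser235/236 immunofluorescence normalized to propidium iodide intensity, scored as % active cells against a rapamycin (7.5 nM) threshold. Cells: Tsc2-/-, p53-/- MEFs stably expressing WT Tsc2, compound-treated 24 hrs at 37 degree Celsius.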

Assay [17] deals with Flap endonuclease 1 (Homo sapiens) (UniProt P39748). The assay is described as follows: qHTS Validation Assay for the Inhibitors of Human Flap endonuclease 1 (FEN1) (AID 488816). In outline:
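Enzyme reagent 10 nM; cpds pinned; 15 min RT preinc.; substrate 50 nM final; reads t=0 and 15 min; no-enzyme buffer wells as neg. control; normalized data, 4-parameter Hill fit.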

The target of assay [18] is ATP-dependent 6-phosphofructokinase (Trypanosoma brucei brucei) (UniProt O15648). The assay is described as follows: qHTS Validation Assay to Find Inhibitors of T. brucei phosphofructokinase (AID 485368). The following applies: outcome: dose series up to 57.5 µM. In outline:
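ADP-Glo luminescence, two-step: residual ATP depleted, then ADP converted to ATP for luciferase. Enzyme 1.25 nM, F6P 0.5 mM, ATP 0.1 mM, pH 8.0 TEA buffer, 45 min RT. Curves fitted and classed by quality and efficacy.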

In assay [19] the target is ATP-dependent DNA helicase Q1 (Homo sapiens) (UniProt P46063). The assay is described as follows: qHTS Validation Assay for Inhibitors of RecQ-Like Dna Helicase 1 (RECQ1) (AID 2353). In outline:
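RECQ1T1 50 nM; forked duplex (20 bp + 30-nt ss tails) 200 nM, ATP 2 mM final; pH 8.0, 2 mM MgCl2, 2.5 ug/ml poly(dI-dC); 15 min compound preincubation; discontinuous kinetic read over 2 h at RT.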

The target in assay [20] is Thioredoxin reductase 1, cytoplasmic (Rattus norvegicus) (UniProt O89049). The assay is described as follows: qHTS Assay for Substrates of Mammalian Selenoprotein Thioredoxin Reductase 1 (TrxR1) (AID 488772).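 Further: series mostly up to about 57 µM; a drop in NADPH fluorescence below the no-compound background marks a TrxR1 substrate.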 In outline: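 In this dual-purpose format, potential substrates are identified from the first fluorescence read after selenite addition, not from the 8-minute delta. Rat enzyme is preincubated with NADPH and then with compound at ~22 deg C.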

Records with an inconclusive call do not appear. Some structures have more than one record in an assay (separate samples or runs), and their calls can disagree. Calls of active or inactive are those of the source. Unless noted, the call rests on the fitted dose curve; in most records, active means well fitted curve in the direction sought with a large enough effect; inconclusive means small, poorly fitted or top-dose-only effect, or another doubt; inactive means no such curve, though single readings can be large; an effect the other way counts as inactive or inconclusive.

Sequence of Beta-2 adrenergic receptor (Homo sapiens) (P07550 whole entry, looked up): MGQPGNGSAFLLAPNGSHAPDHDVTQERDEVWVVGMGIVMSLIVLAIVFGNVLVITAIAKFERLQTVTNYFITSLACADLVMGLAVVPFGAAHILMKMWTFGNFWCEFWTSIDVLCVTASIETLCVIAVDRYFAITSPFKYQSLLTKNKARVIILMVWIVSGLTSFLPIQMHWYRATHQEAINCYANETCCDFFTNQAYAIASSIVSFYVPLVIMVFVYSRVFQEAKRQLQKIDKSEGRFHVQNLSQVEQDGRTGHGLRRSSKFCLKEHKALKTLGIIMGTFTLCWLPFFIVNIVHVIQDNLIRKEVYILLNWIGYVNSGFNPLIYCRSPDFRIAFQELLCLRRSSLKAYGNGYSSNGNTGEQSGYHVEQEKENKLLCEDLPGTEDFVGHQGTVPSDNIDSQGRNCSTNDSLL
Sequence of Flap endonuclease 1 (Homo sapiens) (P39748 whole entry, looked up): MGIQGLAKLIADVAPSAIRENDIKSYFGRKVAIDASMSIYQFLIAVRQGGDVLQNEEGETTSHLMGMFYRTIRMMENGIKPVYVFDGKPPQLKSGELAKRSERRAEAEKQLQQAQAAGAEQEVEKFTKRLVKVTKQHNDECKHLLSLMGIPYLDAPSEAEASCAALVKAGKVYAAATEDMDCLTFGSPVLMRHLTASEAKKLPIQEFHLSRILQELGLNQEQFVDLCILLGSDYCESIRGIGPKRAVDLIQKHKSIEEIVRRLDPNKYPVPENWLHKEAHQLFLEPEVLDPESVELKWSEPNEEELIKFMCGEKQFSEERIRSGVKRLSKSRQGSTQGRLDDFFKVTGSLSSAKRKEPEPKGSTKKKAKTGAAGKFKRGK
Sequence of Thioredoxin reductase 1, cytoplasmic (Rattus norvegicus) (O89049 whole entry, looked up): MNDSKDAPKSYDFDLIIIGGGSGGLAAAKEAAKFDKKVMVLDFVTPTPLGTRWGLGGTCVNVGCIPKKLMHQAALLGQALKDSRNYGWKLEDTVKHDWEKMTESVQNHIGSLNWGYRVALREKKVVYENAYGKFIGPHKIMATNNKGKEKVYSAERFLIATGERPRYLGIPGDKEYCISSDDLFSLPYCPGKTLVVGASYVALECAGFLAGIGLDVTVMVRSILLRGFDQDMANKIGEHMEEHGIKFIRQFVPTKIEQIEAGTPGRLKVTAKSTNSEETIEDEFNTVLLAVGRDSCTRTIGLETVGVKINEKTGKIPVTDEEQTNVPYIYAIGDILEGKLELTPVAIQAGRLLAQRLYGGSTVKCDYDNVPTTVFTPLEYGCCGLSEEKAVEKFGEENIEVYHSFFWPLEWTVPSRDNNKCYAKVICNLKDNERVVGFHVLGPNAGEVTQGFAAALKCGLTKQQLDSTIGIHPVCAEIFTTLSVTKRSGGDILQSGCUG
Sequence of Tumor susceptibility gene 101 protein (Homo sapiens) (Q99816 whole entry, looked up, the tested form may be a part): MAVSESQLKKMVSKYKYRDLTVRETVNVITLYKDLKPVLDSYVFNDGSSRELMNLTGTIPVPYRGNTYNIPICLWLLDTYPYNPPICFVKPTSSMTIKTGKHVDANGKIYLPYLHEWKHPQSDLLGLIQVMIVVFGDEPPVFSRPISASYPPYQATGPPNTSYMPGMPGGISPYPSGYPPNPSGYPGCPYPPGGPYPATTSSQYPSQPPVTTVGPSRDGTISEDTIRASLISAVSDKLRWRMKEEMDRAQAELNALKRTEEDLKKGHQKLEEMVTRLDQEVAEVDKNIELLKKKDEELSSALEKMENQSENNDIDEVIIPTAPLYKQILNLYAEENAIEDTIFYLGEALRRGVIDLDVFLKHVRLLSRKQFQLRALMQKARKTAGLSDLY
Sequence of DNA polymerase III PolC-type (Bacillus subtilis (strain 168)) (P13267 whole entry, looked up): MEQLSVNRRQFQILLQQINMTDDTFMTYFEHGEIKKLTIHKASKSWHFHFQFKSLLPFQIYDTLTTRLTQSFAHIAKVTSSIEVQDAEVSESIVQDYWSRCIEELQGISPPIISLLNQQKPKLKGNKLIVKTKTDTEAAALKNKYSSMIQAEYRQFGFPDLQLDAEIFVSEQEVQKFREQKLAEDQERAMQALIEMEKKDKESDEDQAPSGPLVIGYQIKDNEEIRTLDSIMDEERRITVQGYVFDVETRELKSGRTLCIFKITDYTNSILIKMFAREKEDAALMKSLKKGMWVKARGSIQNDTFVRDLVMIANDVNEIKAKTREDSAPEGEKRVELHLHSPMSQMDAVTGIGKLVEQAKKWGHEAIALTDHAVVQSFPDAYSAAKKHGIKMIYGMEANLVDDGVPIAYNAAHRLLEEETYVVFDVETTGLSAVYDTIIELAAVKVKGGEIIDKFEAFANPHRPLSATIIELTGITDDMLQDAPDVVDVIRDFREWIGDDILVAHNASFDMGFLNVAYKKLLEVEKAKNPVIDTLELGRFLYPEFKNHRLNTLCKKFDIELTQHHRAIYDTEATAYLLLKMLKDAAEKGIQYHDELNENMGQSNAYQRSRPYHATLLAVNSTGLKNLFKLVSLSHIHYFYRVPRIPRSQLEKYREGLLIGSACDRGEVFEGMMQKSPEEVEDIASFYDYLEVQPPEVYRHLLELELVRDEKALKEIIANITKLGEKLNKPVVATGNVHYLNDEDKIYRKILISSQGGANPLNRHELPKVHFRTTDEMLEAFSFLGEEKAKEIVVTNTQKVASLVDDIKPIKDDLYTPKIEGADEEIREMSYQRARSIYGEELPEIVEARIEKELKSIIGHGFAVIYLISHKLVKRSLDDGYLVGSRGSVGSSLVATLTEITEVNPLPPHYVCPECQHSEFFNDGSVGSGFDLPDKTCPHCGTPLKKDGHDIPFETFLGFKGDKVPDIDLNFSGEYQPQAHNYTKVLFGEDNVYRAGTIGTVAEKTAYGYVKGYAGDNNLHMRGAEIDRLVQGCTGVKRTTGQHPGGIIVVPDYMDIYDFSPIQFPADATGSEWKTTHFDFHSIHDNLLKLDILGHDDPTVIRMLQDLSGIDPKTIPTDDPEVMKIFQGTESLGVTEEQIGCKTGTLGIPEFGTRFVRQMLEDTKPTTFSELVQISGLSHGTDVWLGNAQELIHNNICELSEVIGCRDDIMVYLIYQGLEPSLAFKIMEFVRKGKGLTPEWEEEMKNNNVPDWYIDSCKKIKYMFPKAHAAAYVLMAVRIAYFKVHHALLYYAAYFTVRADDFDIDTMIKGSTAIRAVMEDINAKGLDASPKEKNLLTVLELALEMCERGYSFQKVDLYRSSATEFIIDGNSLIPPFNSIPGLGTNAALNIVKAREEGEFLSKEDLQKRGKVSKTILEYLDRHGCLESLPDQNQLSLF
Sequence of Ubiquitin carboxyl-terminal hydrolase 2 (Homo sapiens) (O75604 whole entry, looked up): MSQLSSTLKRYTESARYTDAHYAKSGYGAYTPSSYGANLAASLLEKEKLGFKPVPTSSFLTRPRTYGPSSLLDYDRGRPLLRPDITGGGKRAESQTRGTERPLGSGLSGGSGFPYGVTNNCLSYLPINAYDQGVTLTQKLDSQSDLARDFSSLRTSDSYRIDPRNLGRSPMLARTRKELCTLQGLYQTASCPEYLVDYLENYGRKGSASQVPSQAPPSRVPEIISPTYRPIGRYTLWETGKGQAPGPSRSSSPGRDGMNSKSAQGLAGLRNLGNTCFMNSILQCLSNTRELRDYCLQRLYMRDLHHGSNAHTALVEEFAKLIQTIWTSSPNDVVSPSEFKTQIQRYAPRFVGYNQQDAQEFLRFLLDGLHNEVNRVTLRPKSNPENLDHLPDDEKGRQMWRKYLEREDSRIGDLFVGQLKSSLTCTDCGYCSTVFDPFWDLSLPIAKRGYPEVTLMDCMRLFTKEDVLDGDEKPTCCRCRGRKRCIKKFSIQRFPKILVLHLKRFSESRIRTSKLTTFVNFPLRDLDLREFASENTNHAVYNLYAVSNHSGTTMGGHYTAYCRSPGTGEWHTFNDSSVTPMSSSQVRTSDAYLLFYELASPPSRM
Sequence of M-phase phosphoprotein 8 (Homo sapiens) (Q99549 whole entry, looked up): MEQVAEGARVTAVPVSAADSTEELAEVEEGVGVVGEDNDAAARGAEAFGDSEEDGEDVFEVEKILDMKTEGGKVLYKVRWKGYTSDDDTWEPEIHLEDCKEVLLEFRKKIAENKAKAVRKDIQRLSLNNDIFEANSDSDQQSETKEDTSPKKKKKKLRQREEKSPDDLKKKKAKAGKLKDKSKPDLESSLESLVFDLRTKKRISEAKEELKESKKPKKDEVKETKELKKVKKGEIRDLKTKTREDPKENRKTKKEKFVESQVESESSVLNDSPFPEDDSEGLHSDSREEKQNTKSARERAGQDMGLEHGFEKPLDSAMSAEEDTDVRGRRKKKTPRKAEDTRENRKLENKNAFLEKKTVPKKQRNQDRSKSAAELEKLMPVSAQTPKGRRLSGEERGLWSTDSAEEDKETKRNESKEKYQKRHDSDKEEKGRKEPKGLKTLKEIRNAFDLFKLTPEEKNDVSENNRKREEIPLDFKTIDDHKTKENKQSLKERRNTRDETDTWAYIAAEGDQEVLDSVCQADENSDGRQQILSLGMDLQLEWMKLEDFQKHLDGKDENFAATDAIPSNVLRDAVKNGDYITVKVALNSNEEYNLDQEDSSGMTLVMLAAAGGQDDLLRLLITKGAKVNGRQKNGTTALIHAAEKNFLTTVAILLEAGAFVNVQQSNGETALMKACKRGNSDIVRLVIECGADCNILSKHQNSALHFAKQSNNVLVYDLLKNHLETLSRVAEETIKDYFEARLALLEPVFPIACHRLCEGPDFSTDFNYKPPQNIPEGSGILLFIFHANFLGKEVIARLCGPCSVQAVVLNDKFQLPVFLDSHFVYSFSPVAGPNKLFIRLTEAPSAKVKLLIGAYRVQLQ
Sequence of Ferritin light chain (Equus caballus) (P02791 2-175 limits assumed): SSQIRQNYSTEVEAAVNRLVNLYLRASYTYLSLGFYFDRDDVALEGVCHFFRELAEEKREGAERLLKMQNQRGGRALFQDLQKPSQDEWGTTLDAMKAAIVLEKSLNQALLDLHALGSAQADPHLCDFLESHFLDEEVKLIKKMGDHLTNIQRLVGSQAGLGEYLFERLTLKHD

For the compound `CCNC(=O)N1CCN(CCCC(c2ccc(F)cc2)c2ccc(F)cc2)CC1`, the call in assay [1], in [2], in [6], in assay [8] and in [10] was inactive. The Potency result in assay [3], in [4], in assay [5], in assay [7], in assay [9] and in assay [13] was “inactive” each time. For the same compound, in assay [14], the Potency result was “inactive”. In addition, the Potency in [11] was 1650 nM (active); in [12] it was 2940 nM (active).
Turning to `C(=C\c1ccccc1)/CN1CCN(C(c2ccccc2)c2ccccc2)CC1`, the outcome in assay [1], in [2], in assay [6], in assay [8] and in [10] was inactive. For the same compound, the Potency result in [15], in assay [3], in assay [4], in assay [16], in assay [7] and in assay [9] was “inactive” in each case. For the same compound, the Potency entry in [11], in assay [13], in [17] and in [14] was “inactive” in each case.
With `C[C@]12C=CC(=O)C=C1CC[C@H]1[C@@H]3C[C@@H](O)[C@](O)(C(=O)CO)[C@@]3(C)C[C@H](O)[C@@]12F`, the result in assay [1], in assay [2], in [6], in assay [8], in assay [10] and in [18] was inactive. Also, the Potency result in assay [3], in assay [4], in assay [16], in assay [5], in assay [11] and in [12] was “inactive” throughout. Besides, the Potency result in assay [17] was “inactive”.
As for `Nc1ncn([C@@H]2O[C@H](CO)[C@@H](O)[C@H]2O)c(=O)n1`, the call in assay [1], in [6], in assay [8], in assay [10] and in assay [20] was inactive. The Potency result in [19], in [3], in assay [11], in assay [12], in [13] and in assay [17] was “inactive” throughout. The Potency result in [14] was “inactive”. For the same compound, the Potency in assay [5] is 3160 nM (active).
As to `C=CCc1ccccc1OCC(O)CNC(C)C` (stereo unspecified), the result in assay [1], in assay [2], in assay [6], in [8] and in [20] was inactive. Besides, the Potency result in assay [15], in [3], in assay [4], in [16], in assay [5] and in [9] was “inactive” in each case. Also, the Potency entry in assay [12], in assay [13], in assay [17] and in assay [14] was “inactive” in each case.
`Cc1cc(C)c(/C=C2\C(=O)Nc3ccccc32)[nH]1`: the outcome in assay [1] and in assay [2] was inactive. Moreover, the Potency entry in assay [3], in assay [4], in [7], in [11], in [13] and in assay [17] was “inactive” throughout. Moreover, in assay [14], the Potency was 7.94 µM (active) and inactive.
On to `CNCCC(Oc1ccccc1OC)c1ccccc1` (stereo unspecified), for which the compound was called inactive in assay [1], in assay [2], in assay [6], in assay [8] and in assay [20]. Also, the Potency result in assay [15], in assay [3], in [4], in assay [16], in assay [5] and in [7] was “inactive” in each case. For the same compound, the Potency result in assay [9], in [11], in [12], in assay [13], in [17] and in assay [14] was “inactive” in each case.
